# Assay results reported in PubChem BioAssay (NCI).
# This is part of a sample that, as a whole, favours compounds with a hit. Of some 83,000 tested, about 20% had one in any assay.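 For each line, cells grew in 96-well plates with the test compound present at a single concentration for 48 hours.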 Values without a mark were called inactive. Activity calls are given as the source filed them. How the source made its calls: active means growth percent below 10; inactive means the rest.
# Experiments:
# Experiment in all cases: NCI-60 one-dose screen, 48 h (100 = growth as untreated, 0 = no growth, -100 = all killed)
# Settings in all cases: 10 µM unless noted
# [1] = tested on: T-47D breast
# [2] = tested on: BT-549 breast
# [3] = tested on: MDA-MB-435 melanoma
# [4] = tested on: SW-620 colon
# [5] = tested on: MCF7 breast
# [6] = tested on: HCT-116 colon
# [7] = tested on: HCC-2998 colon
# [8] = tested on: KM12 colon
Compound,growth [1],growth [2],growth [3],growth [4],growth [5],growth [6],growth [7],growth [8]
C#CCNC(=O)[C@]1(C)CCC[C@@]2(C)[C@H]1CC=C1C=C(C(C)C)CC[C@@H]12,85.2%,100%,104%,109%,85.6%,107%,100%,100%
Cc1ccc(NC(=O)Cn2c(Br)nc3c2c(=O)n(C)c(=O)n3C)cc1,-10.5% (active),0.261% (active),54.2%,30%,13.2%,-21.5% (active),83.7%,63.8%
NC(=O)c1c(NC(=O)c2cccs2)sc2c1CCC(=O)C2,8.16% (active),8.21% (active),43.7%,15.1%,45.1%,4.11% (active),72.9%,20.3%
CNC1=CC(=O)c2c(C(=O)OC)c(C)[n+]([O-])c(C)c2C1=O,52.4%,88.3%,-17.3% (active),42.5%,57%,16%,50.1%,61.3%
CCOC(=O)c1cc(C(=O)c2cc(OC)c(OC)c(OC)c2)n2ccccc12,47.5%,40%,-41.8% (active),29.8%,23.7%,18.9%,39.4%,25.2%
COc1ccc(C(=S)N2CCN(c3ccc(Cl)cc3)CC2)cc1,88.1%,95.4%,120%,106%,94%,96%,105%,101%
Cc1nnc(-c2ccc3c(c2)nc(/C=C/c2ccccc2)n3C2CCCCC2)o1,52%,81%,83.8%,111%,77.1%,64.5%,87.7%,85.1%
CCN1C(=O)N(CC)C2C1NN=c1s/c(=C3\C(=O)N(CCC(C)C)c4ccccc43)c(=O)n12 (stereo not drawn),80.2%,11.6%,-31.3% (active),31.7%,14.9%,10.6%,11.6%,17.6%
COc1cc(/C=C2\CN(S(=O)(=O)c3ccccc3)C/C(=C\c3cc(CN4CCCCC4)c(O)c(OC)c3)C2=O)cc(CN2CCCCC2)c1O,89.2%,-39.9% (active),-88.6% (active),-74.5% (active),-51.9% (active),-67.4% (active),-68% (active),-87.1% (active)
COC(=O)c1c2c(c(C)[n+]([O-])c1C)C(=O)C(NCc1ccc(OC)cc1)=CC2=O,3.48% (active),56%,-67.6% (active),6.71% (active),-7.88% (active),3.89% (active),15.1%,14.3%
COc1ccc(C#Cc2ccc(=O)oc2-c2cc(OC)c(OC)c(OC)c2)cc1O,45.2%,44.8%,0.895% (active),31.2%,16%,14.9%,9.46% (active),26.8%
CSc1nn2c(-c3ccc4ccccc4c3)ccnc2c1C#N,18.8%,44%,-63.6% (active),9.09% (active),10% (active),-38.1% (active),52.2%,5.75% (active)
O=C(/C=C/C12c3ccccc3C(c3ccccc31)C1C(=O)NC(=O)C12)c1ccc(Br)cc1 (stereo not drawn),36.8%,46.1%,18.5%,15.3%,10.1%,26.6%,95.3%,55.5%
C=C(c1ccc(OC)c(/C=C/C(=O)c2ccc3c(c2)OCO3)c1)c1cc(OC)c(OC)c(OC)c1,8.67% (active),12.7%,23.2%,5.67% (active),16.1%,2.56% (active),9.86% (active),4.46% (active)
NS(=O)(=O)c1ccc(-c2cc(-c3nnc(SCC(=O)Nc4ccc(C(=O)/C=C/c5ccc(Cl)cc5)cc4)n3-c3ccccc3)c3ccccc3n2)cc1,79.9%,97.9%,94%,97.7%,70.6%,7.54% (active),105%,92.1%
C=C1C(=O)O[C@H]2[C@H]1CC/C(Cn1cc(CCC)nn1)=C\CC[C@@]1(C)O[C@@H]21,-40.1% (active),40.4%,36.2%,-0.143% (active),11.1%,-55.7% (active),73.6%,81.1%

Compound,growth [1],growth [2],growth [3],growth [4],growth [5],growth [6],growth [7],growth [8]
Nc1ncnc2c1N=C(c1ccc3c(c1)OCO3)CC(c1cccc(Nc3ccnc4cc(C(F)(F)F)ccc34)c1)N2 (stereo not drawn),87.5%,112%,92.6%,69.1%,36.6%,70.3%,90.6%,50.1%
COc1ccc(/C=C/C(c2cc(OC)c(OC)c(OC)c2)n2cncn2)cc1 (stereo not drawn),30.8%,45.5%,-9.62% (active),26.6%,22.5%,22%,84.2%,30.7%
COc1ccc(C(=O)Cn2c(C(=O)c3ccc(Cl)cc3)nc3ccccc32)cc1,73.8%,88.8%,-8.55% (active),32.7%,20.4%,26.9%,72.7%,38.2%
O=C(Nc1ccccc1N1CCCC1=O)c1oc2ccc(F)cc2c1-c1cnn(-c2ccccc2)c1,35.4% [50 µM],56.7% [50 µM],62.2% [50 µM],75.4% [50 µM],43.8% [50 µM],23.8% [50 µM],90.5% [50 µM],47.4% [50 µM]
Nc1ccc(-c2csc(-n3[nH]c(=O)ccc3=O)n2)cc1,98.5%,92%,103%,104%,86.6%,94%,112%,104%
C=C(CNCCc1ccc(O)cc1)[C@@H]1CC[C@]2(CO)CC[C@]3(C)[C@H](CC[C@@H]4[C@@]5(C)CCC(=O)C(C)(C)[C@@H]5CC[C@]43C)[C@@H]12,42.2%,79.5%,2.13% (active),-49.8% (active),-1.07% (active),-86.1% (active),17.3%,1.19% (active)
CCC1S/C(=N\N=C(\C)c2cc3cc(Cl)ccc3o2)N(c2ccccc2)C1=O (stereo not drawn),88.5%,119%,96.4%,90%,100%,84.2%,83.2%,91.6%
N#C/C(=C\C=C\c1ccc(-c2cc(Cl)ccc2Cl)o1)c1nc2ccccc2s1,84.8%,104%,102%,98.1%,83.3%,96.6%,102%,106%
S=C(c1ccc2c(c1)OCO2)N1CCN(c2cccc(Cl)c2)CC1,11.6%,52.4%,-37.7% (active),4.12% (active),-0.55% (active),13.7%,-13.1% (active),12.6%
CNC(=O)c1cc(Oc2ccc3c(c2)sc2nc(-c4ccc(OC)cc4)cn23)ccn1,46.4%,52.4%,5.17% (active),77.7%,12.9%,16%,17.4%,58.9%
C=C(C)[C@@H]1CC[C@]2(COC(C)=O)CC[C@]3(C)[C@H](CC[C@@H]4[C@@]5(C)CCCN(C(C)=O)C(C)(C)[C@@H]5CC[C@]43C)[C@@H]12,10.9%,88.6%,4.85% (active),-53.9% (active),19.7%,-35.7% (active),-28.8% (active),5.81% (active)
CNC1=C([N+](=O)[O-])C(c2ccc(OC)cc2)C(C#N)=C(c2cccs2)O1 (stereo not drawn),91.7%,117%,108%,106%,96%,109%,109%,103%
COc1cc(Cl)c(C)cc1NC(=O)c1cc2ccccc2cc1O,11.5%,22.9%,3.68% (active),21.2%,17.2%,4.6% (active),17%,9.32% (active)
Cc1nn(-c2ccccc2)c(N)c1N=C1NC(=O)/C(=C/c2ccc(Br)cc2)S1,85.3%,78.6%,49.7%,84.2%,78.2%,68%,111%,76%
CCCCNc1nnc2n(Cc3ccccc3)c(=O)c3c4c(sc3n12)CCCC4,43.2%,56.3%,51.8%,23.3%,43.4%,27.2%,65%,49.8%
